Screening results (PubChem)
TAR Tat displ = TAR RNA-Tat peptide displacers, HIV-1, primary screen, biochemical, FRET, FAM/TAMRA-labeled Tat | HIV-1 TAR RNA, Tat peptide displacement FRET; stronger effect = higher value | z-score (test concentration not listed) | actives 0.6% (n = 100,000) | AID 1259389, 2018; active = z-score of 3 or more in at least 2 runs
CDC25B-CDK2 inh = primary biochemical HTRF screen for blockers of M-phase inducer phosphatase 2 binding to CDK2/cyclin A | P30305+P24941 | HTRF CDC25B-CDK2/CyclinA binding, anti-His/anti-Flag; stronger effect = higher value | z-score (concentration not given with the values) | actives 0.72% (n = 94,000) | AID 1259370, 2018; in the data active = z-score above about 3.2
Each line names hits and unclear results; the compound was inactive in the other large screens. Most compounds without a hit are left out; they make up all but 0.9% or so of the library.

Nc1ncc(C2=C(Cl)C(O)C(Cl)=C(Cl)C2O)s1 (centres undefined)	CDC25B-CDK2 inh 20.3 (no result: TAR Tat displ)
COc1ccc(S(=O)(=O)Oc2ccc(C)cc2[N+](=O)[O-])cc1OC	none (no result: TAR Tat displ)
CN1C(C(=O)NCc2ccc(F)cc2)=CC(c2ccc3c(c2)OCO3)=NS1(=O)=O	none
O=C(NCc1cccs1)NC(=O)c1c(Cl)cccc1Cl	none (no result: TAR Tat displ)
O=C(Nc1sc2c(c1C(=O)N1CCOCC1)CCCC2)c1ccco1	none (no result: TAR Tat displ)
COc1ccc(Nc2ncnc3onc(-c4ccccc4OC)c23)cc1OC	none (no result: CDC25B-CDK2 inh)
NC[C@H](O)c1ccc(O)c(O)c1	TAR Tat displ 27, CDC25B-CDK2 inh 5.9
COCCNc1cc(N2CCN(C3CCCCC3)CC2)c2noc3c2c1C(=O)c1ccccc1-3	TAR Tat displ 8.07
CC(C)c1ccc([C@@H]2Nc3ccc(C(=O)O)cc3[C@@H]3C=CC[C@@H]32)cc1	none (no result: TAR Tat displ)
CC(C)NC(=O)c1ccc2c(c1)CCN2S(C)(=O)=O	none
COCCNc1cc(N2CCN(c3ccccn3)CC2)c2noc3c2c1C(=O)c1ccccc1-3	none
O=C(O)CN(CC(=O)O)CC(=O)O	CDC25B-CDK2 inh 3.65 (no result: TAR Tat displ)
Cc1ccc(S(=O)(=O)Nc2ccc(O)c3ncccc23)cc1	CDC25B-CDK2 inh 14.5
Cc1cc(CN2C(=O)c3ccccc3S2(=O)=O)no1	none (no result: TAR Tat displ)
Cc1nn2c(=O)cc(CSc3ccccc3NC(=O)c3cccs3)nc2s1	none (no result: CDC25B-CDK2 inh)
Cc1oc(-c2ccc(Cl)cc2)cc1-c1nn2c(-c3ccco3)nnc2s1	none
Cc1c(Cl)ccc2c(=O)c(C(=O)O)c[nH]c12	none
O=C(CCc1nc2sc3c(c2c(=O)[nH]1)CCCCC3)NC1CCCC1	TAR Tat displ 18 (no result: CDC25B-CDK2 inh)
O=C(NCC1CCCO1)c1noc2c1CSc1ccccc1-2 (centres undefined)	none
COc1ccc(C(=O)C[n+]2cc(-c3ccccc3)n3c2CCCCC3)cc1OC	none
CC1CCN(c2cc(NCCCN(C)C)c3c4c(onc24)-c2ccccc2C3=O)CC1	TAR Tat displ 16.2
N#CC1=C2SCN(c3ccc(Cl)cc3)CN2C(=O)CC1c1cccs1 (centres undefined)	CDC25B-CDK2 inh 6.26
O=c1c(NC2CCCCC2)c(-c2ccccc2)c1=O	none (no result: CDC25B-CDK2 inh)
CC(C)CNc1cc(N2CCOCC2)c2noc3c2c1C(=O)c1ccccc1-3	CDC25B-CDK2 inh 9.15
O=[N+]([O-])c1ccc(/C=C/C2Oc3ccccc3C3CC(c4cccs4)=NN23)o1 (centres undefined)	TAR Tat displ 13
COc1cccc2c1Oc1ncccc1NC2	CDC25B-CDK2 inh 8.6
COc1cc(/C=C2/SC(=S)N(CCC(=O)NC3=NCCS3)C2=O)cc(OC)c1OC	none (no result: TAR Tat displ)
O=C(O)c1cc(-c2ccccc2)nc2ccccc12	none
Cc1nn2c(=O)cc(CN(C)c3ccccc3)nc2s1	none (no result: CDC25B-CDK2 inh)
CC1=C(c2ccccc2)S(=O)(=O)NC1=NCCCN1CCN(C2CCCCC2)CC1	none
Cc1csc2nc(COc3ccccc3)cc(=O)n12	none
O=C(O)c1ccc(S(=O)(=O)c2ccccc2)nc1	none
CCOC(=O)c1nn(-c2ccc(OC)cc2)c(=O)c2c(NC(=O)C3CCCC3)scc12	none (no result: TAR Tat displ)
COc1ccc(N2CSC3=C(C#N)C(c4cccs4)CC(=O)N3C2)cc1 (centres undefined)	none
Cc1sc2ncn(CC(=O)N3CCCCCC3)c(=O)c2c1S(=O)(=O)N1CCN(C)CC1	CDC25B-CDK2 inh 19.2 (no result: TAR Tat displ)
CCOCCCNc1cc(N2CCC(C)CC2)c2noc3c2c1C(=O)c1ccccc1-3	none
COC(=O)c1ccc(N2CSC3=C(C#N)C(c4cccs4)CC(=O)N3C2)cc1 (centres undefined)	none
O=C(CCc1nc2sc3c(c2c(=O)[nH]1)CCCCC3)N1CCN(c2cccc(Cl)c2)CC1	TAR Tat displ 28 (no result: CDC25B-CDK2 inh)
Cc1cccc(C2CC(=O)Nc3c(-c4ccccc4)csc32)c1 (centres undefined)	none (no result: CDC25B-CDK2 inh)
CN(C)CCCNc1cc(N2CCN(C3CCCCC3)CC2)c2noc3c2c1C(=O)c1ccccc1-3	TAR Tat displ 8.69
Cc1ccc(Cn2c(=O)oc3ccc(C(=O)Nc4nccs4)cc32)cc1	none (no result: CDC25B-CDK2 inh)
O=C(Nc1ccccc1F)c1nn(-c2ccccc2)ccc1=O	none
COc1ccc(OCCn2nnc3sc4c(c3c2=O)CCCC4)cc1	TAR Tat displ 3.3
N#Cc1ccccc1/C=C/c1cccs1	none (no result: TAR Tat displ)
N#CC1=C2SCC(O)(c3ccccc3)N2C(=O)CC1c1cccs1 (centres undefined)	none (no result: TAR Tat displ)
O=C(CSc1cn(CC(=O)N2CCOCC2)c2ccccc12)Nc1ccc(Br)cc1	none (no result: CDC25B-CDK2 inh)
COc1ccc(N2CSC3=C(C#N)C(c4c(F)cccc4Cl)CC(=O)N3C2)cc1 (centres undefined)	CDC25B-CDK2 inh 3.7
C=CCNC(=S)Nc1ccc2nc3c4ccccc4c4ccccc4c3nc2c1	CDC25B-CDK2 inh 4.68 (no result: TAR Tat displ)
Cc1ccc(S(=O)(=O)Nc2ccc(O)c3cccnc23)cc1	CDC25B-CDK2 inh 8.33
O=C1CC(c2nc3ccccc3n2Cc2ccccc2F)CN1c1ccccc1F (centres undefined)	none
